# From ChEMBL document CHEMBL3988442, “University of Dundee, Small-Polar-MMV Screening Library” (2021)
# For some of these results: Potency and affinity values are given separately.
# How the values were obtained:
# Set-up in all cases: scale not given: direction of the effect not stated beside the values
# [1] = target: Protein translocase subunit SecA (Escherichia coli (strain K12)) (UniProt P10408); assay: Assay to Identify E. coli SecA ATPase Inhibitors; format: functional; conditions: 30 µM
# Protein translocase subunit SecA (Escherichia coli (strain K12)), sequence (P10408 whole entry): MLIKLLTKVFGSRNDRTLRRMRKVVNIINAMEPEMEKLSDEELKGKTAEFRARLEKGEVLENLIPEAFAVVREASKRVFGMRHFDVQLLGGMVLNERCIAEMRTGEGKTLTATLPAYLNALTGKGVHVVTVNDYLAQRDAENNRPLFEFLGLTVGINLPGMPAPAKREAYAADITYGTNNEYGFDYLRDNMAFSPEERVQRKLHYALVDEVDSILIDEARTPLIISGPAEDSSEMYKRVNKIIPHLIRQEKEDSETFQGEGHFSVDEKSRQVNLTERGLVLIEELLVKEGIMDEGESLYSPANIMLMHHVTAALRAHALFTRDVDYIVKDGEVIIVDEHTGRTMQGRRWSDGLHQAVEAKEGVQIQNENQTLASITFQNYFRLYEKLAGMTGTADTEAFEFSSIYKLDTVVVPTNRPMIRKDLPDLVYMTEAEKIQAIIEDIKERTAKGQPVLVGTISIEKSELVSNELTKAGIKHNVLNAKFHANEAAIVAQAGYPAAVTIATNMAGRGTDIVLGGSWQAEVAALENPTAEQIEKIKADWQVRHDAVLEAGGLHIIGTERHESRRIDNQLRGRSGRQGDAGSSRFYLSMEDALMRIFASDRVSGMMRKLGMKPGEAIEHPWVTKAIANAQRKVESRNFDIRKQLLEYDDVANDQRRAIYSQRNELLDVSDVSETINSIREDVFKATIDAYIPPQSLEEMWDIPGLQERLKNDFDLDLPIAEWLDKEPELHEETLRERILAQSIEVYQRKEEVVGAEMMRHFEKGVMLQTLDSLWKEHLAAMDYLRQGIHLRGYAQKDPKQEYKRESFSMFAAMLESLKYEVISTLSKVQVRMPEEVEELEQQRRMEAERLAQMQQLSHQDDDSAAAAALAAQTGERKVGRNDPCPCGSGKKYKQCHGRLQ
# [2] = target: T1, Ubiquitin-activating enzyme e1, putative (Leishmania donovani (strain BPK282A1)) (UniProt E9BSI1); assay: Leishmania donovani Ubiquitin Activating Enzyme (LdE1); format: functional; conditions: 30 µM
# T1 sequence (whole entry): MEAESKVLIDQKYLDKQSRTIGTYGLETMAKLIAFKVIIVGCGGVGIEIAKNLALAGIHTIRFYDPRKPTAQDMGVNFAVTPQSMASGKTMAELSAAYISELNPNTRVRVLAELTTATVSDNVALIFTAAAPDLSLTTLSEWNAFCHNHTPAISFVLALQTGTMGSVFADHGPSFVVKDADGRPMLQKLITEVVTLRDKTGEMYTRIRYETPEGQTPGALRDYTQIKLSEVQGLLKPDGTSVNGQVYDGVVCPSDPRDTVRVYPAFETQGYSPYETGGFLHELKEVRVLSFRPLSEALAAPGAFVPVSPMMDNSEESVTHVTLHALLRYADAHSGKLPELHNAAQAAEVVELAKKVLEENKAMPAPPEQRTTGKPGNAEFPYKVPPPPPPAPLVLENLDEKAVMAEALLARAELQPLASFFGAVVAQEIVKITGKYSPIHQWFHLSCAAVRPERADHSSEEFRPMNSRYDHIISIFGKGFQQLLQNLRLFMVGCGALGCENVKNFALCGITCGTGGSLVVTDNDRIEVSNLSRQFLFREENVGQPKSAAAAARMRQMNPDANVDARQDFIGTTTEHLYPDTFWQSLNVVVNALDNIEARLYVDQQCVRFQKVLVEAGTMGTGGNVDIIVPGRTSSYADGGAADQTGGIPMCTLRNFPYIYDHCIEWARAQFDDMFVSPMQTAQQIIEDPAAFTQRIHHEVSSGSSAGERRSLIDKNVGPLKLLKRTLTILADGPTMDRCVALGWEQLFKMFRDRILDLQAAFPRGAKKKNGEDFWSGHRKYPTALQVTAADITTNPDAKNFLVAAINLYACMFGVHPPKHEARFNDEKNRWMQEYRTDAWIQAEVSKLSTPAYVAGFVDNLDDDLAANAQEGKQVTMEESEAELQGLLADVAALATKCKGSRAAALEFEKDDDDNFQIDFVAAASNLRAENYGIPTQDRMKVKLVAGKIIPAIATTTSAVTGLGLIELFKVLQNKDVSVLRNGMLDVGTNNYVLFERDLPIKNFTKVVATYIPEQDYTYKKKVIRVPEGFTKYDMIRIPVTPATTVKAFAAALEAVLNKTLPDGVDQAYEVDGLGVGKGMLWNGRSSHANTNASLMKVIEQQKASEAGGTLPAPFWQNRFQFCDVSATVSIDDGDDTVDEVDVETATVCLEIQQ
# [3] = target: AMP-activated protein kinase, AMPK (Homo sapiens) (UniProt P54646+O43741+P54619+Q9UGJ0+Q9Y478+Q13131+Q9UGI9); assay: AMP-dependent Kinase enzyme assay. An in vitro enzyme assay that detects ADP turnover that is directly proportional to AMPK activity. This uses naive AMPK that is activated during the assay with MK-8722; format: functional; conditions: 30 µM
# [4] = target: Sialic acid-binding Ig-like lectin 9 (Homo sapiens) (UniProt Q9Y336); assay: Hs-Siglec9 ALPHAscreen SOP 20170721; conditions: 10 µM
# Sialic acid-binding Ig-like lectin 9 (Homo sapiens), sequence (Q9Y336 whole entry): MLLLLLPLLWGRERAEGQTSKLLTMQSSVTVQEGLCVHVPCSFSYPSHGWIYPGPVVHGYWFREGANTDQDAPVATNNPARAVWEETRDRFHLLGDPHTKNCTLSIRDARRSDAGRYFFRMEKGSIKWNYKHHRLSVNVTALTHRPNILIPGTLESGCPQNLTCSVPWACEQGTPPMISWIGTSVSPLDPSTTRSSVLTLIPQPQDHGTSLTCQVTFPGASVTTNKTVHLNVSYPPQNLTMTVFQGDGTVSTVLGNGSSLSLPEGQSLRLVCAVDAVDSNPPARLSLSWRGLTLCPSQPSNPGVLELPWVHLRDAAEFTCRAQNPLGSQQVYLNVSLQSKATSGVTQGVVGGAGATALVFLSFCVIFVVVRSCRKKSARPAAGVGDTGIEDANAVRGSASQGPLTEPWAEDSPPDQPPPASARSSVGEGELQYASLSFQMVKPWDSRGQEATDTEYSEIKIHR
# Trypanosoma cruzi = assay: Trypanosoma cruzi phosphomannomutase and mannose-1-phosphate guanylyltransferase assay; format: functional; conditions: 10 µM
# [5] = target: T2, Arginase-2, mitochondrial (Homo sapiens) (UniProt P78540); assay: in vitro enzyme assay to detect the production of urea directly proportional to the activity of Arginase II; format: functional; conditions: 33.3 µM; also: in the data most compounds retested in dose-response had high values
# T2 sequence (whole entry): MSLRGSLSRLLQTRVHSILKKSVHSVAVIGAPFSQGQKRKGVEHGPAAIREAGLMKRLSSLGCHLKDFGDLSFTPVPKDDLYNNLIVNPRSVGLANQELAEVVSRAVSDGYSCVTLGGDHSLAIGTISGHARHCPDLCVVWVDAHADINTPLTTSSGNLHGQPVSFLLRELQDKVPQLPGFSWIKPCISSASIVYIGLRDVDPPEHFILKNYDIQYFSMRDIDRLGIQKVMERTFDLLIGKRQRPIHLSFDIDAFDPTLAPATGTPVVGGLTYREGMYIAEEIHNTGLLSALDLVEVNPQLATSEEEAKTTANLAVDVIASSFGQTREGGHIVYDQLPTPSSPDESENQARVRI
# [6] = target: T3, Proteasome subunit beta (Trypanosoma cruzi) (UniProt O96673); assay: Trypanosoma cruzi proteasome chymotrypsin-like activity (TcProtChymo) assay.; also: in the data most compounds retested in dose-response had high values; format: functional; conditions: 9.37 µM
# T3 sequence (whole entry): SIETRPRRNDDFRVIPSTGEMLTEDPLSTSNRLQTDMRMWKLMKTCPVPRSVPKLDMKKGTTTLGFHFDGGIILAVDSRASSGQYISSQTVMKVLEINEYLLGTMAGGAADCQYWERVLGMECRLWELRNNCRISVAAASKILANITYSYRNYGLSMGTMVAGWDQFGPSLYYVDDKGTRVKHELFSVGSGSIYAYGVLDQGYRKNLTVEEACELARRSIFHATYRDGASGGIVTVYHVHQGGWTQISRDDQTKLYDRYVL
# Homo sapiens = organism: Homo sapiens; assay: To identify inhibition of the IFN signalling (Jak-Stat) pathway via expression of an eGFP reporter gene under the control of an IFN-stimulated response element (ISRE) containing MxA promoter.; format: functional; conditions: 30 µM
# [7] = target: T4, Tyrosyl-tRNA synthetase, putative (Trypanosoma cruzi (strain CL Brener)) (UniProt Q4DSP6); assay: Trypanosoma cruzi tyrosyl tRNA synthetase (TcYRS) _High Tyrosine SOP; format: functional; conditions: 30 µM; also: in the data most compounds retested in dose-response had high values
# T4 sequence (whole entry): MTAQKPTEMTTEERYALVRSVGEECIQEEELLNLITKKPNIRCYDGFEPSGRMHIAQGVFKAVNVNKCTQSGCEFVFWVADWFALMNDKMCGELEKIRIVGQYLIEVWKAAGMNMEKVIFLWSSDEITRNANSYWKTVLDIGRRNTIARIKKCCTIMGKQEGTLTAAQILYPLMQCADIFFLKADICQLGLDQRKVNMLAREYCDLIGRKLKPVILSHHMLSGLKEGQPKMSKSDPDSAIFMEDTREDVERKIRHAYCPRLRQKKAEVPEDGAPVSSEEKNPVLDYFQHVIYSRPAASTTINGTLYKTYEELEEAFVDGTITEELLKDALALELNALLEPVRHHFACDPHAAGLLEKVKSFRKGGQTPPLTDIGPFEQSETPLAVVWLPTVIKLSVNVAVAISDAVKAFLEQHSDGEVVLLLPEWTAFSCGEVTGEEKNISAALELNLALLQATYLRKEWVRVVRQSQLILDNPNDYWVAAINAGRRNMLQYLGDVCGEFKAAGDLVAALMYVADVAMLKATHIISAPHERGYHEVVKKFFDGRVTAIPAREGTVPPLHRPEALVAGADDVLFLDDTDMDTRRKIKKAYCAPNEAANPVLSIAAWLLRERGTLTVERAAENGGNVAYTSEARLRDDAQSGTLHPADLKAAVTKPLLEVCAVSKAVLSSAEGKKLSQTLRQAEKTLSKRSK
# [8] = target: T4, Tyrosyl-tRNA synthetase, putative (Trypanosoma cruzi (strain CL Brener)); assay: Trypanosoma cruzi tyrosyl tRNA synthetase (TcYRS) SOP; format: functional; conditions: 30 µM
# [9] = target: Chromo domain-containing protein 1 (Saccharomyces cerevisiae (strain ATCC 204508 / S288c) (Baker's yeast)) (UniProt P32657); assay: ScCHD-1 Enzyme Inhibition Assay; format: functional; conditions: 30 µM; also: in the data most compounds retested in dose-response had high values
# Chromo domain-containing protein 1 (Saccharomyces cerevisiae (strain ATCC 204508 / S288c) (Baker's yeast)), sequence (P32657 whole entry, the tested form may be a part): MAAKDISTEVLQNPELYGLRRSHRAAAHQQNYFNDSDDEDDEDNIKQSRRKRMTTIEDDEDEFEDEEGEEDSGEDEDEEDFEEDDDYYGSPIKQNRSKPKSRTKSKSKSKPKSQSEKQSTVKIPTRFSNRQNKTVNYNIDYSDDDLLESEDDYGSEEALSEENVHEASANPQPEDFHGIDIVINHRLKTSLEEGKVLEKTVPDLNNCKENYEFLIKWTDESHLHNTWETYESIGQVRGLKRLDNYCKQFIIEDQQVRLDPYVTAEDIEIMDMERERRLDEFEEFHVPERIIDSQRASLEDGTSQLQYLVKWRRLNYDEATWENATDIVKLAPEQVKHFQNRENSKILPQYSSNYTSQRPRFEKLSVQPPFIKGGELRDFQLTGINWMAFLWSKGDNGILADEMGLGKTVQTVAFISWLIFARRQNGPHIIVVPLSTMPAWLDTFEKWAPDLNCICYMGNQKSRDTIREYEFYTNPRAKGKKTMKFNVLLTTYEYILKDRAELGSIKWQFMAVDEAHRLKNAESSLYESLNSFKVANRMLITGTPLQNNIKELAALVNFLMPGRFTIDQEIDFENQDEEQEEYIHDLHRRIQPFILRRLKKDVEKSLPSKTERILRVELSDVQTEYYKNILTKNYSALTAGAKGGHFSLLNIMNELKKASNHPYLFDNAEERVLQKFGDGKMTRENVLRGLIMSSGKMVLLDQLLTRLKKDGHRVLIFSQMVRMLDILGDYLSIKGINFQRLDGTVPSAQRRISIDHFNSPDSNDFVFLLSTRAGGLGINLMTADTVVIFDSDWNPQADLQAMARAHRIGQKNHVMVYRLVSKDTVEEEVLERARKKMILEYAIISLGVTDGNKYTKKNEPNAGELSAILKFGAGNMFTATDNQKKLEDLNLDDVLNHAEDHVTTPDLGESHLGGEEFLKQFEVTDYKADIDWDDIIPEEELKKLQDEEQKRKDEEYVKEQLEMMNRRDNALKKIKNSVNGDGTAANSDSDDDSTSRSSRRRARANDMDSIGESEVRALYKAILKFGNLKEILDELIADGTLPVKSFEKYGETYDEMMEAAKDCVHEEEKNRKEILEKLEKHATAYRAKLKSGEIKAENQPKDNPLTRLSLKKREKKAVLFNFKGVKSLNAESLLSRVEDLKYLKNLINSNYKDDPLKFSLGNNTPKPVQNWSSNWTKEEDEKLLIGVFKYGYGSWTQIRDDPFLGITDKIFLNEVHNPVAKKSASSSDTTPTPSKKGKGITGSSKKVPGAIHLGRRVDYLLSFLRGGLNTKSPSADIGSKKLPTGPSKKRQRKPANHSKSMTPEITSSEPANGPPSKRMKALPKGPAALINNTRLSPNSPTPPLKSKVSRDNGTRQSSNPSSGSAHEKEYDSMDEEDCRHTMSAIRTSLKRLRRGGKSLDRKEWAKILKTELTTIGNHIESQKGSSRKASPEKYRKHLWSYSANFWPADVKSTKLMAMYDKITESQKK
Structure (SMILES),Percent Effect [1] [%],Percent Effect [2] [%],Percent Effect [3] [%],Percent Effect [4] [%],Percent Effect (Trypanosoma cruzi) [%],Percent Effect [5] [%],Percent Effect [6] [%],Percent Effect (Homo sapiens) [%],Percent Effect [7] [%],Percent Effect [8] [%],Percent Effect [9] [%]
O=C(NCc1cccnc1-n1cccn1)C1CC(=O)N(CC2CC2)C1 (stereo unspecified),1.42,-2.6,12.9,-3.81,-3.43,7.37,2.99,18.6,-0.952,-2.35,-13.5
COc1cccc(Cc2nnc(SC3CCOC3=O)o2)c1 (stereo unspecified),-4.53,-2.67,-9.71,15.1,2.04,0.521,5.41,5.46,-4.92,8.64,-2.72
CC(C)(C)NC(=O)NC(=O)CNC(C)(C)c1ccc2c(c1)OCCO2,-5.89,13.5,-6.92,1.3,0.472,-4.01,6.67,11.6,4.43,13.6,-5.2
CN1CC(=O)N(c2cccc(F)c2)CC12CCN(S(C)(=O)=O)C2 (stereo unspecified),-4.45,10.8,2.57,0.944,-1.07,3.5,18.8,-6.25,4.32,10.3,-1.22
CC(C(=O)Nc1ccc(N2CCCC2)nc1)n1cncn1 (stereo unspecified),-5.02,10.8,-32.5,18.1,4.62,-9.62,14.2,19.2,7.39,18.5,-10.4
O=C(Nc1nc2c(s1)CN(S(=O)(=O)C1CC1)CC2)c1c(F)cccc1F,-3.34,0,17.1,-7.6,-4.11,2.27,9.41,30.1,3.23,7.5,-4.6
Cn1cc(CN2C[C@@H]3COC[C@@H](C(=O)N4CCCCO4)[C@@H]3C2)cn1,-2.29,2.67,9.23,1.72,0.787,3.03,8.19,3.52,7.45,8.97,1.85
O=C(c1ccc(C2CCCO2)s1)N1CCS(=O)(=O)CC1 (stereo unspecified),-1.4,18.9,-2.69,22.7,9.07,1.91,17.1,6.53,4.76,17.1,-2.6
O=C(NCCN1CCCCCC1=O)c1ccn(-c2ccc(F)cc2)n1,1.12,13.5,-9.65,-9.89,-6.51,0,15.5,24.8,4.43,16.1,-5.87
O=C(Cn1cccnc1=O)NC(Cc1cccs1)c1ccccn1 (stereo unspecified),-3.91,9.46,6.77,0.0436,2.57,5.8,8.27,15.5,5.38,11.7,-11.5
CCCNC(=O)C(C)NC(=O)CCc1ccccc1Br (stereo unspecified),0.82,4.17,3.58,-5.62,-9.43,4.42,16.5,8.51,0,5.13,-1.03
